Integrin act MD = integrin-mediated muscular dystrophy alleviation activation; alpha7betagal myoblasts, beta-gal FDG fluorescence, 48 h; Potency, µM (titrated, usually from 38.3 µM), without a hit: top-dose activation, usual class: activators; hit rate 0.064% among 350,000; AID 624291;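 note: 100% = response of the positive control SU9516; nearly all actives have a fitted effect of over 60% in size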
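Alpha7betagal+/- myoblasts (passage 13) were plated 16-24 hr, then exposed to compounds (1:260 dilution of DMSO stock) for 48 hours at 37C. After MPER lysis, β-galactosidase reporter activity was read as FDG fluorescence (ex 480/em 540) after 30 minutes.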
uPA surface inh = cell surface uPA generation inhibition; hit rate 0.31% among 330,000; Potency, µM (highest dose often 38.3 µM), without a hit: at the highest dose activity change, negative = inhibition, hits mostly inhibitors; cell surface uPA generation assay, qHTS; active = well fitted inhibition curve with a large enough effect; inconclusive = small, poorly fitted or top-dose-only effect; inactive = no such curve, though single readings can be large or run the other way; tested in mouse RAW 264.7 cells; note: % is set by controls: 0 for no effect and ±100 for the full control effect; nearly all actives have a fitted effect of over 55% in size
Chronic BCR inh = chronic active BCR signaling inhibition; ABC-DLBCL IkBa-CBG/CBR reporter, luminescence ratio, 4 h; Potency, µM (series often up to 46.1 µM), for inactives: at the top dose activity change, negative = inhibition, usual class: inhibitors; hit rate 0.05% among 340,000; active = well fitted inhibition curve with a large enough effect in the signal ratio, with a control signal flat, not every such curve was filed as active; inconclusive = small, poorly fitted or top-dose-only effect, or effect the other way, or a change in a side signal; the % refers to the signal ratio;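 note: plate controls were basal doxycycline-induced cells for no effect and cells given 10 µM MG132 for full effect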
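TMD8 ABC-DLBCL cells carrying doxycycline-inducible green luciferase fused to IkappaBalpha plus unfused red luciferase were exposed to compounds (up to 46 uM) for 4 hrs at 37C. Activity came from the overlap-corrected green/red luminescence ratio.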
VP16 counter = Gal4-VP16 reporter inhibition counter-screen. hit rate 3.5% among 310,000. Potency, µM (top dose mostly 53.6 µM), inactives show at the highest dose activity, negative = inhibition, most hits filed as inhibitors. Drosophila S2 Gal4-VP16 UAS-luciferase, luminescence, 20 h;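 note: Gal4-VP16 expression switched on by copper sulfate through the metallothionein promoter; % is set by controls: 0 for no effect and ±100 for the full control effect; nearly all actives have a fitted effect of over 50% in size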
RORgamma inh = blocks mouse ROR gamma transcriptional activity. hit rate 5.4% among 310,000. P51450. AID 2551. Potency, µM (titrated, usually from 53.6 µM), inactives show top-dose activity change, negative = inhibition, hits mostly inhibitors. Drosophila S2 Gal4-RORgamma UAS-luciferase reporter, 20 h; note: % is set by controls: 0 for no effect and ±100 for the full control effect; nearly all actives have a fitted effect of over 60% in size
Target sequence (P51450 whole entry, looked up, the tested form may be a part): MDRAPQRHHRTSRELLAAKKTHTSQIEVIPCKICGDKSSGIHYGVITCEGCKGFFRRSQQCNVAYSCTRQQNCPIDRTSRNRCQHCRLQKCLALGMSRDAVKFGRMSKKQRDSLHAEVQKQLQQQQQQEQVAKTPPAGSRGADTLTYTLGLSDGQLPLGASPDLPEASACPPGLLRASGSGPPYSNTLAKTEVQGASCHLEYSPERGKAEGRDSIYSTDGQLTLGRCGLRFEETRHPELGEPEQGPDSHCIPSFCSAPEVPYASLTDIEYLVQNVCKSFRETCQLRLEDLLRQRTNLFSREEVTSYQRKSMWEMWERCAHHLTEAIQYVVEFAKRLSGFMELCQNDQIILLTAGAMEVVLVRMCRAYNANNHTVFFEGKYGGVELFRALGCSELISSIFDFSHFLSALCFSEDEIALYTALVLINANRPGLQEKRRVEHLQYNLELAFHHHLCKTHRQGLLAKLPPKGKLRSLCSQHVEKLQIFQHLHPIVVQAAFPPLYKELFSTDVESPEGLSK
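A Gal4/UAS one-hybrid system in insect cells: metallothionein-promoter Gal4–ROR gamma fusion plus Photinus luciferase reporter. Copper sulfate 700 uM final, 20 hr ambient incubation, luminescent detection after 10 min with reagent.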
Mito fusion act = mitochondrial division inhibition or fusion activation; Potency, µM (series often up to 46.1 µM), for inactives: at the highest dose growth rescue (activation), actives largely listed as activators; S. cerevisiae fusion-defective mutant growth rescue, CellTiterGlo 48 h; hit rate 0.23% among 320,000; note: % of control where 0% means no effect; nearly all actives have a fitted effect of over 45% in size
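Luminescent cell viability in 1536-well qHTS format served as the measure of rescued growth in ts fusion-mutant S. cerevisiae cultured on non-fermentable YPEG for 48 hours at 37C.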
* hit, by the source's call; ? = inconclusive; . = not tested or not shown; [ ] = remark or other dose. The list is not random: actives were taken first. Their share in the collection is about 5.5%. Unless noted, calls come from the whole dose curve; as a rule, active = well fitted curve in the direction sought with a large enough effect; inconclusive = small, poorly fitted or top-dose-only effect, or another doubt; inactive = no such curve, though single readings can be large; an effect the other way counts as inactive or inconclusive. Potency is the fitted concentration of half-maximal effect.

SMILES	Integrin act MD	uPA surface inh	Chronic BCR inh	VP16 counter	RORgamma inh	Mito fusion act
CCOc1ccc(/C=N/n2cc(-c3ccccc3)[nH]c2=S)cc1	-19%	-7%	?	?	1.3µM*	-2%
Cc1ccc(C(=O)CC(=O)c2ccc(C)cc2O)cc1	7%	3%	?	?	8.9µM*	?
COc1ccc(C2c3c(oc4ccc(Cl)cc4c3=O)C(=O)N2CCCN(C)C)cc1OC (stereo not given)	.	.	11%	.	.	.
O=C(NCCCCCCNC(=O)ON=C1CCCCC1)ON=C1CCCCC1	.	.	.	13%	-1%	.
CCOC(=O)c1ccc(NC(=S)N(CCN2CCCCCC2)Cc2cccs2)cc1	-11%	-1%	0%	?	13µM*	-5%
COc1ccc2nc(N=Nc3c(O)ccc4ccccc34)sc2c1	.	.	0%	4.5µM*	1µM*	-8%
O=C(/C=C/c1ccc(Br)cc1)c1ccc(NC(=O)c2ccco2)cc1	15%	0%	5%	-19%	-2%	16%
CC(=NCCCn1ccnc1)c1c(-c2ccccc2)[nH]n(-c2nc3ccccc3s2)c1=O	10%	-8%	15%	11%	12%	-3%
O=C(N/N=C/c1ccccn1)c1[nH]c2ccc([N+](=O)[O-])cc2c1-c1ccccc1	-59%	-6%	?	2%[10 µM]	5µM*	3%
CC(=O)Nc1cc2ccccc2oc1=O	0%	5%	-29%	-11%	23%	-2%
CSc1ccccc1OCc1cc(C(=O)N2CCc3c(Cl)cccc3C2)no1	13%	8%	2%	?	13µM*	0%
CCN(CC)c1ccc(C(=O)NCc2ccc3c(c2)CCN3C(C)=O)cc1	.	.	-18%	.	.	.
C[n+]1cccc(/C=N/Nc2nc(Cl)c(C#N)c(Cl)c2Cl)c1	-15%	-4%	10%	-6%	-12%	-2%
CC(C)(Oc1ccc([C@@H]2CC2(Cl)Cl)cc1)C(=O)O	.	.	.	5%[17 µM]	2%[16.9 µM]	.
S=C(N/N=C/c1cccc2ccccc12)Nc1cccc(Cl)c1	2%	-16%	7%	7.9µM*	0.45µM*	-2%
CCOC(=O)N/C(N)=N/c1nc2ccccc2s1	17%	-1%	?	28µM*	?	1%
CC1=NC(=O)C(N=Nc2cccc(C(=O)O)c2)N1c1ccccc1 (stereo not given)	-6%	.	?	8.9µM*	5.6µM*	?
CCN1C(=O)[C@H]2[C@H]3[C@H](O)[C@H](O)C/C(=N/OCc4ccccc4)[C@@H]3CC[C@@H]2C1=O	.	.	.	-8%[10 µM]	37%[10 µM]	.
CC(=O)c1c(C)[nH]c(C(=O)OCC(=O)Nc2ccc(Cl)cc2[N+](=O)[O-])c1C	-48%	-4%	?	5µM*	?	-3%
O=C(NCC1CCCO1)c1ccc2nc(N3CCCCC3)sc2c1 (stereo not given)	3%	-12%	?	?	7.1µM*	11%
Cc1ccc(-c2[nH]c3ccccc3c2C(C[N+](=O)[O-])c2ccco2)cc1 (stereo not given)	-17%	6%	?	22µM*	3%	0%
Cc1ccc(-n2ncc3c2CCCC3NC(=O)c2ocnc2C)cc1C (stereo not given)	-38%	?	?	7.1µM*	21%	1%
O=C(NC1CCCCC1)c1ccc2c(c1)N(Cc1cccc(F)c1)C(=O)c1ccccc1S2	.	.	0%	.	.	.
Cc1ccccc1NC(=S)N(CCN1CCCCC1)Cc1ccco1	-12%	-1%	1%	5%	-38%	0%
O=[N+]([O-])c1c(NCCCO)cc(N2CCCCCC2)c2nonc12	-23%	-13%	-2%	?	42%	6%
SMILES	Integrin act MD	uPA surface inh	Chronic BCR inh	VP16 counter	RORgamma inh	Mito fusion act
COc1ccc2c(c1)O[C@@H](c1cccc(C(F)(F)F)c1)[C@H](OC(=O)NCCOc1ccccc1)C2=O	.	.	.	-11%	13%	.
Fc1cccc(F)c1/C=N/NC(=S)Nc1cccnc1	4%	-5%	?	3.5µM*	1.3µM*	-4%
COc1ccc(Cn2c(-c3ccc(C)cc3)c[n+]3ccccc23)cc1	-61%	-15%	-4%	18µM*	11%	-1%
C/C(=N\NC(=O)c1cccnc1)c1cccc([N+](=O)[O-])c1	16%	-6%	-14%	-3%[10 µM]	1%	6%
CCOC(=O)c1ccc(NC(=S)Nc2ccc(Cl)cn2)cc1	10%	-12%	?	8.9µM*	2.2µM*	0%
C(=N\Nc1ncnc2sc3c(c12)CCC3)/c1cccs1	.	.	?	5µM*	2.5µM*	-1%
Clc1ccccc1/C=C/c1nc(-c2ccccn2)no1	-44%	-13%	?	?	2.5µM*	-2%
CCCS(=O)(=O)NCCc1sc2nc(-c3ccc(Cl)cc3)nn2c1C	.	.	0%	.	.	.
CCOc1ccccc1N1CN(C2CCCCC2)CNC1=S	?	-1%	-1%	14µM*	3.2µM*	2%
O=c1[nH]c(=O)n(-c2ccc(F)cc2)c2c1C(C(F)(F)F)(C(F)(F)F)N=C(c1ccc(F)cc1)N2	-54%	-12%	0%	16µM*	-26%	-6%
NC(=S)C(c1ccccc1)c1ncc(C(F)(F)F)cc1Cl (stereo not given)	6%	14%	-2%	?	6.3µM*	-17%
Cc1cccc(C(=O)n2c(=S)nc3ccccn32)c1	-19%	-10%	?	3.2µM*	2.5µM*	2%
S=C(NCCc1ccccc1)N/N=C/c1c(Cl)cccc1Cl	-19%	5%	?	8.9µM*	10µM*	-5%
CC(C)NC(=O)N(C)C[C@H]1OCc2cnnn2CCCC(=O)N([C@H](C)CO)C[C@H]1C	5%	.	.	.	.	.
COCCNc1nc(C)nc2c1nc(-c1ccccc1)n2CC1CCN(C)CC1	.	.	.	5%	-11%	.
CCOc1ccc(OCC)c(NC(=O)CSc2nc3cccnc3n2C)c1	-17%	-5%	-1%	2%	?	1%
CC(=O)c1cccc(NC(=S)NC(=O)c2ccc(Br)cc2)c1	-39%	-1%	12%	10µM*	5.6µM*	-3%
COc1ccc(-c2c(-c3cc(OC)cc(OC)c3)n(C)c3ccc(-c4cc(F)cc(OC)c4)cc23)cc1	12%	2%	-2%	.	.	-12%
COc1cc(/C=C2\SC(=O)N(CC(=O)Nc3cccc(C)c3)C2=O)ccc1OC(C)C(=O)O (stereo not given)	-25%	-1%	.	.	.	.
NC(=S)N/N=C/c1ccccc1O	?	8%	2%	6.3µM*	3.5µM*	3%
COC(=O)c1cc(C(=O)Nc2nc3ccccc3[nH]2)cc([N+](=O)[O-])c1	0%	3%	?	-24%	1.4µM*	19%
C=CCc1ccccc1OCC(=O)NNC(=S)NCc1ccccc1	?	-6%	?	10µM*	1.4µM*	-2%
